Luc counter = counter-screen: inhibitors of Kinase-Glo firefly luciferase; Kinase-Glo luciferase, ATP luminescence, 8 min; AID 1379; Potency, µM (top dose mostly 38.3 µM), for the others: top-dose activity change, negative = inhibition, usual class: inhibitors; Q27757; 200,000 tested, 0.28% active; also: nearly all actives have a fitted effect of over 60% in size
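Substrate mix (final 50 mM imidazole pH 7.2, 50 mM KCl, 7 mM MgCl2, 10 uM ATP, 0.01% Tween 20, 0.05% BSA) plus pin-tool compound, then Kinase-Glo detection mix; 8 min ambient, luminescence read.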
HPGD block = HPGD (human) dehydrogenase inhibition | P15428 | purified HPGD, NADH fluorescence kinetic, PGE2 substrate | Potency, µM, for the others: top-dose activity change, negative = inhibition, hits mostly inhibitors | 150,000 tested, 4.3% active; active = well fitted inhibition curve with a large enough effect, not every such curve was filed as active; inconclusive = small, poorly fitted or top-dose-only effect, or another doubt; inactive = no such curve, though single readings can be large or run the other way
Target sequence (P15428 whole entry, looked up): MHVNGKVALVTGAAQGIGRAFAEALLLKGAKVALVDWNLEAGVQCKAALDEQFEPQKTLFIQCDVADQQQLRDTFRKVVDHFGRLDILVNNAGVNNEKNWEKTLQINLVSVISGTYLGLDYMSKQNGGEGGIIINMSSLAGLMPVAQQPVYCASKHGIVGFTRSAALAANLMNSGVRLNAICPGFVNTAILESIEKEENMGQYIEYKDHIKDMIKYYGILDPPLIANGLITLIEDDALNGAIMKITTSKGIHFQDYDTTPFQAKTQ
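NADH formation kinetics: reaction with 30 uM PGE2 and 1 mM NAD+ (final), 20 nM enzyme, Tris-HCl pH 8 with Tween 20, after 15 min compound preincubation at room temperature. Fluorescence change, last versus first of five reads.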
IMPase Li inh = IMPase inhibition in cells with lithium potentiation; AID 1457; Potency, µM (top dose mostly 59.4 µM), inactives show top-dose activity, negative = IMPase inhibition, actives largely listed as inhibitors; CHO-M1 cells, IP1 TR-FRET (IP-One), carbachol + lithium; 210,000 tested, 0.35% active;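 also: IP1 builds up when IMPase is blocked and the TR-FRET signal falls; plate controls were basal vehicle for no effect and high inhibitor control for full effect; nearly all actives have a fitted effect of over 50% in size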
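Test compounds were applied to CHO-M1 cells previously cultured for 16–30 h at 2000 per well. A small lithium amount accompanied them; after 30 min at 37C, IP1 was quantified by TR-FRET.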
LMNA splice mod = changes lamin A minigene splicing in HeLa cells; HeLa LMNA splicing GFP/RFP minigene ratio, 48 h; Potency, µM (top dose mostly 46.1 µM), inactives show top-dose ratio change, negative = inhibition, most hits filed as inhibitors; 200,000 tested, 0.01% active; AID 1487; active = well fitted inhibition curve with a large enough effect in the signal ratio, with a control signal flat, not every such curve was filed as active; inconclusive = small, poorly fitted or top-dose-only effect, or effect the other way, or a change in a side signal; the % refers to the signal ratio
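Read-out is the ratio of GFP to DsRed2 object intensity, acquired by 488 nm laser-scanning cytometry on HeLa lamin A-EGFP minigene reporter cells. Compound incubation 48 hrs at 37 °C in Opti-MEM with 2% FBS; DMSO 0.5% final.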
ALDH1A1 block = blocks purified human ALDH1A1 activity. Purified ALDH1A1, NADH fluorescence, propionaldehyde substrate. Potency, µM (highest dose often 75.3 µM), for inactives: top-dose activity, negative = inhibition, actives largely listed as inhibitors. 220,000 tested, 7.3% active. AID 1030; active = well fitted inhibition curve with a large enough effect, not every such curve was filed as active; inconclusive = small, poorly fitted or top-dose-only effect, or another doubt; inactive = no such curve, though single readings can be large or run the other way;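 also: plate controls were no enzyme wells and a reference inhibitor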
Target sequence (P00352 whole entry, looked up): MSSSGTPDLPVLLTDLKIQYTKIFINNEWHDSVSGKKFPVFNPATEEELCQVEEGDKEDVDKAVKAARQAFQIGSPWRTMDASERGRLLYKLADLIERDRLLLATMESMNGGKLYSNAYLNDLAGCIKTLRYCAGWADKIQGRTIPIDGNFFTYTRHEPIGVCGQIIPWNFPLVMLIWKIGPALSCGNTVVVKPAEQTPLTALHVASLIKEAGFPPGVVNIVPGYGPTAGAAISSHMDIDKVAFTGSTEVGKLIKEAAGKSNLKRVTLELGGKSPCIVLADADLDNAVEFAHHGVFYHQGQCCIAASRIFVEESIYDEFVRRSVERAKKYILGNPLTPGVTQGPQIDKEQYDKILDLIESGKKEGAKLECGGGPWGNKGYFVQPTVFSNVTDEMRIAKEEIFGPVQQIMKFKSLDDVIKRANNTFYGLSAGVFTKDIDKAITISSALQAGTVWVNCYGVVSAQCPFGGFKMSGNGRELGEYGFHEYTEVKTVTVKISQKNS
Active calls of the source: *; [ ] = another dose, or the depositor's remark. Hits are enriched below; roughly 9% of the tested compounds scored in any of these assays. Unless noted, calls follow the shape of the dose curve; as a rule, active = well fitted curve in the direction sought with a large enough effect; inconclusive = small, poorly fitted or top-dose-only effect, or another doubt; inactive = no such curve, though single readings can be large; an effect the other way counts as inactive or inconclusive. Unless noted, % is scaled to controls: 0 for no effect and ±100 for the full control effect; potency is read from the fitted curve at half-maximal effect.

Results for O=C(CCCSc1nc2ccccc2s1)Nc1nccs1 ?
Luc counter: -6.7%; HPGD block: 25.1µM*; IMPase Li inh: 13.9%[38.3 µM]; LMNA splice mod: -0.9%; ALDH1A1 block: 15.8µM*

How did O=C(NC1CCCC1)c1cnc2n(c1=O)CCS2 do in these assays?
Luc counter: -2.1%; HPGD block: 35.5µM*; IMPase Li inh: 20.5%[38.3 µM]; LMNA splice mod: 6.9%; ALDH1A1 block: inconclusive

What do the screens show for `CC(=O)NCCNc1ncnc2ccc(-c3ccccc3Cl)cc12`?
IMPase Li inh: -7.0%; LMNA splice mod: 3.4%; ALDH1A1 block: -4.7%

How did Cc1ccc(C(=O)NC(=S)Nc2ccccc2N2CCCC2)cc1[N+](=O)[O-] do in these assays?
Luc counter: -1.6%; HPGD block: -11.6%; IMPase Li inh: 8.9%; LMNA splice mod: inconclusive; ALDH1A1 block: 20µM*

How did Cn1ncc(C(N)=O)c1NC(=S)NC(=O)c1ccc(Br)o1 do in these assays?
Luc counter: 1.6%; IMPase Li inh: -9.2%; LMNA splice mod: 1.6%[46 µM]; ALDH1A1 block: 7.94µM*

What do the screens show for `CN(C)/C=C/C(=O)c1ccc(Cl)cc1`?
Luc counter: -6.1%; HPGD block: 17.8µM*; IMPase Li inh: -3.1%[38.3 µM]; LMNA splice mod: -8.0%; ALDH1A1 block: -5.9%

Results for C=CCNC(=O)c1onc(CSc2ccc(F)cc2)c1C(=O)NCCOC ?
Luc counter: -1.8%; HPGD block: -6.8%; IMPase Li inh: -25.5%[38.3 µM]; LMNA splice mod: 6.9%; ALDH1A1 block: -14.4%

Results for CC(C)(C)c1ccc(S(=O)(=O)Nc2ccc(Cc3ccncc3)cc2)cc1 ?
Luc counter: -2.0%; HPGD block: -10.6%; IMPase Li inh: 21.6%; LMNA splice mod: inconclusive; ALDH1A1 block: 1.12µM*

Results for O=C(NNC1=C(C(=O)C(F)(F)F)CCC1)c1ccccc1O ?
Luc counter: -4.5%; HPGD block: -21.8%; IMPase Li inh: 37.7%[38.3 µM]; LMNA splice mod: -24.4%; ALDH1A1 block: -2.3%

Results for COc1ccc(CC(=O)OC(C)CN2CCCCC2)cc1 (centres undefined) ?
Luc counter: -0.5%; IMPase Li inh: 2.9%; LMNA splice mod: 7.9%[46 µM]; ALDH1A1 block: 12.0%

What do the screens show for `O=C(NCc1ccccc1)C1CCN(S(=O)(=O)c2ccc(Cl)cc2)CC1`?
Luc counter: 2.9%; IMPase Li inh: 2.4%; LMNA splice mod: 4.4%[46 µM]; ALDH1A1 block: -0.3%

Results for CCCCCCCCCCCCCCCCCC(=O)OC(CC(=O)O)C[N+](C)(C)C (centres undefined) ?
Luc counter: -0.5%; HPGD block: -5.9%; IMPase Li inh: 37.1%; LMNA splice mod: inconclusive; ALDH1A1 block: -15.0%

What do the screens show for `Cc1cccc(Nc2nc(N)nc(CN3CCN(Cc4ccc5c(c4)OCO5)CC3)n2)c1`?
Luc counter: 5.0%; HPGD block: -6.6%; IMPase Li inh: 5.1%[38.3 µM]; LMNA splice mod: inconclusive; ALDH1A1 block: 14.1µM*

How did O=C(CCc1nnc(Cc2c[nH]c3ccccc23)o1)NC(C1CC1)C1CC1 do in these assays?
Luc counter: -4.7%; IMPase Li inh: 9.4%; LMNA splice mod: 18.8%[46 µM]; ALDH1A1 block: -1.8%

What do the screens show for `COCCCn1c(SCC(=O)NNC(=O)c2cccc(O)c2)nnc1-c1ccncc1`?
Luc counter: -4.2%; IMPase Li inh: 5.2%; ALDH1A1 block: 14.4%

Results for O=C(Cn1cnc2scc(-c3ccc(Br)cc3)c2c1=O)N1CCOCC1 ?
Luc counter: -0.6%; IMPase Li inh: 13.2%; LMNA splice mod: 27.2%[46 µM]; ALDH1A1 block: 4.0%

How did COc1cc(/C=C(\C#N)C(N)=O)ccc1OS(=O)(=O)c1ccc(C)cc1 do in these assays?
Luc counter: -0.1%; HPGD block: 28.2µM*; IMPase Li inh: 11.9%; LMNA splice mod: -16.5%; ALDH1A1 block: 17.8µM*

How did CCn1c(SCC(=O)N/N=C/C(C)=C/c2ccco2)nnc1-c1ccccc1 do in these assays?
Luc counter: 1.2%; HPGD block: -13.4%; IMPase Li inh: -0.7%[38.3 µM]; LMNA splice mod: 0.2%; ALDH1A1 block: 20µM*

How did COc1cccc(CC2(CO)CCCN(Cc3c(C)cc(C)cc3-n3cccn3)C2)c1 (centres undefined) do in these assays?
IMPase Li inh: 9.1%; ALDH1A1 block: -4.7%

How did O=C1C(=Cc2ccc(Br)o2)C(=O)c2ccccc21 do in these assays?
Luc counter: -6.5%; HPGD block: 31.6µM*; IMPase Li inh: 37.8%; LMNA splice mod: -13.5%; ALDH1A1 block: -3.8%

What do the screens show for `CCc1c(C)nc2ncnn2c1N1CCCC(C(=O)Nc2ccc(NC(C)=O)cc2)C1` (centres undefined)?
Luc counter: -5.1%; HPGD block: inconclusive; IMPase Li inh: -20.5%[38.3 µM]; LMNA splice mod: 13.6%; ALDH1A1 block: 12.6µM*

How did COCc1nc2c([nH]1)c(=O)n(C)c(=O)n2CC(C)C do in these assays?
Luc counter: 0.4%; HPGD block: -17.4%; IMPase Li inh: -3.0%; LMNA splice mod: inconclusive; ALDH1A1 block: 3.0%

Results for CCC(C)(C)n1nnnc1C(c1cccnc1)N1CCN(c2cccc(C(F)(F)F)c2)CC1 (centres undefined) ?
Luc counter: 0.2%; HPGD block: -3.0%; IMPase Li inh: 5.7%[38.3 µM]; LMNA splice mod: 1.2%; ALDH1A1 block: 9.8%

What do the screens show for `Cc1c(N=C2SCC(=O)N2/N=C/c2ccccc2Cl)c(=O)n(-c2ccccc2)n1C`?
Luc counter: -6.2%; HPGD block: 2.0%; IMPase Li inh: 12.0%[38.3 µM]; LMNA splice mod: -5.5%; ALDH1A1 block: inconclusive

How did CCOC(=O)c1c(C)oc2c1c(C(c1cccnc1)N1CCCCC1)c(O)c1ccccc12 (centres undefined) do in these assays?
Luc counter: -3.4%; HPGD block: -22.4%; IMPase Li inh: 2.9%[38.3 µM]; LMNA splice mod: 2.5%; ALDH1A1 block: inconclusive

How did Cc1nn(C(C)c2n[nH]c(=S)n2-c2cccc(Cl)c2)c(C)c1[N+](=O)[O-] (centres undefined) do in these assays?
Luc counter: 5.6%; HPGD block: 22.4µM*; IMPase Li inh: 5.8%; LMNA splice mod: 2.1%; ALDH1A1 block: 5.3%

How did CCOc1cc(C(=O)CCC(=O)OCC(=O)Nc2ccc(C)c(S(=O)(=O)N(C)C)c2)ccc1O do in these assays?
Luc counter: 0.2%; IMPase Li inh: 7.0%; LMNA splice mod: -1.0%[46 µM]; ALDH1A1 block: 28.2µM*

How did Cc1c(NC(=S)NC(=O)C(C)(C)C)cccc1[N+](=O)[O-] do in these assays?
Luc counter: -1.4%; HPGD block: -13.8%; IMPase Li inh: 1.6%; LMNA splice mod: -5.7%; ALDH1A1 block: inconclusive

Results for CCCCn1nnnc1SCC(=O)c1ccccc1F ?
Luc counter: -1.4%; IMPase Li inh: 23.7%; ALDH1A1 block: -6.2%

What do the screens show for `COc1cc2cc(CN(Cc3nnnn3Cc3ccco3)C3CCCCC3)c(=O)[nH]c2cc1OC`?
Luc counter: -6.0%; HPGD block: inconclusive; IMPase Li inh: 1.5%[38.3 µM]; LMNA splice mod: 6.5%; ALDH1A1 block: inconclusive

What do the screens show for `CCOc1ccc(OCC)c(NC(=O)CSc2nc3c(c(=O)n(C)c(=O)n3C)n2C(C)C)c1`?
LMNA splice mod: inconclusive; ALDH1A1 block: 8.91µM*

Screening results: PubChem BioAssay, National Center for Advancing Translational Sciences (NCATS)
